# Compound activity deposited in PubChem BioAssay by several laboratories.
# This is a sample that favours compounds with a hit; in the whole collection about 2.7% have one here.
# MsrA inh: inhibitors of bovine MsrA; inhibition, % at 15.5 µM; purified bovine MsrA, absorbance read-out; 360,000 tested, 0.75% active;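 note: 0% = vehicle wells with enzyme and 100% = reference inhibitor wells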
# NadD inh: blocks S. aureus nicotinate mononucleotide adenylyltransferase | purified NadD enzyme, colorimetric absorbance read-out | inhibition, % at 20 µM | 360,000 tested, 0.78% active | AID 602399; in the data active = inhibition above about 26%
# bovine MsrA act: activators of bovine methionine sulfoxide reductase A; purified bovine MsrA, absorbance read-out; activation, % at 10.6 µM; 360,000 tested, 0.3% active; AID 602163; in the data active = activation above about 7.5%;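 note: 0% = vehicle and 100% = reference activator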
# rCAG RNA binder: r(CAG) repeat RNA binding; inhibition, % at 3 µM; 370,000 tested, 1.3% active; AID 651821; TO-PRO-1 dye displacement fluorescence;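 active = inhibition above the plate cutoff, the mean of all test compounds on that plate plus 3 SD, cut at about 35% in these data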;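 note: 0% = DMSO alone and 100% = 100 µM mitoxantrone as full dye displacement; higher means more dye released from RNA so lower well fluorescence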
# MsrA conf: confirmation of bovine MsrA inhibitors; shares compounds with MsrA inh; 2,300 tested, 41% active; inhibition, % at 15.5 µM; purified bovine MsrA, absorbance read-out;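 note: coupled to thioredoxin reductase with NADPH and selenocystamine and DMSO as substrate; 0% = vehicle only and 100% = full effect of reference inhibitor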
# The depositor's hits bear a star; . = no result given. Cut-off read from the data, not from the text of the source, unless noted: active = inhibition above about 4.5%; inactive = the rest.
SMILES,MsrA inh,NadD inh,bovine MsrA act,rCAG RNA binder,MsrA conf
CCc1ccc2c(c1)C1(C(=O)N2)N2CCCC2C(C(=O)c2ccc3ccccc3c2)C12C(=O)Nc1ccccc12 (stereo unspecified),0,23,-1,8,.
Cc1cc(C)nc(Nc2ncc(O)n2-c2ccc(C)c(C)c2)n1,8.0*,7,-1,-4,6.6*
N#C/C(=N\O)c1nc2ccccc2s1,4.7*,9,-7,2,3
Cn1c(=O)n(C)c2cc(/C=N/NC(N)=S)ccc21,5.5*,-1,-8,0,4.8*
Cc1ccc2cc(C3C(C#N)=C(N)Oc4c3ccc3cccnc43)c(=O)[nH]c2c1 (stereo unspecified),.,19,-10,.,.
C[C@H]1c2cccc(O)c2C(O)=C2C(=O)C3(O)C(O)=C(C(N)=O)C(=O)[C@@H](N(C)C)[C@@H]3[C@@H](O)[C@@H]21 (stereo partly specified),4.9*,-1,-4,6,3
Nc1nc(N)c2sc3nc(C(F)(F)F)cc(C(F)(F)F)c3c2n1,7.5*,-10,-3,0,1
COc1cccc(C(O)c2nccn2Cc2ccccc2)c1OC (stereo unspecified),12*,-2,-2,-5,4
Cc1nc2ccccn2c(=O)c1NC(=O)c1cccc2ccccc12,4,-1,-4,-1,.
Cc1cc(C)nc(Nc2ncc(O)n2-c2ccc(C)c(Cl)c2)n1,9.1*,-2,-4,-2,5.4*
COc1cc(C)c(C(=O)Oc2cc(C)c(C(=O)O)c(O)c2C)c(O)c1C(=O)O,0,4,-3,15,.
COC(=O)Nc1ccc(S(=O)(=O)Nc2ccc(O)cc2)cc1,0,1,-2,1,.
COC(=O)C[C@@H]1CC[C@H]2[C@@H](COc3ccc(NC(=O)c4ccc(Cl)cc4)cc3C(=O)N2C)O1,.,.,.,6,.
Cc1ccc(C)n1-n1cnc2scc(-c3cccs3)c2c1=O,5.5*,1,-2,3,2
Cc1onc(-c2c(F)cccc2Cl)c1-c1ncc(-c2ccc(Cl)cc2)o1,-1,.,.,1,.
COc1cccc(/C=N/NC(=O)c2[nH]c(C)c(C(=O)N/N=C/c3cccc(OC)c3)c2C)c1,3,17,-5,3,.
c1ccc(-c2nc3nc4ccccc4nc3n2CC2CCCO2)cc1 (stereo unspecified),5.2*,-6,-5,-6,5.2*
CCN1CCN(Cc2ccc(NC(=O)c3cc(NC(=O)N4CCNC4=O)cc(OC)c3)cc2C(F)(F)F)CC1,1,-12,-3,1,.
O=C(COC(=O)C1=NN(c2ccccc2)C(=O)CC1)Nc1ccc([N+](=O)[O-])cc1C(F)(F)F,12*,2,-2,6,11*
Cc1ccc(C=Nc2ccccc2C(N)=O)o1,0,0,-2,4,.
CC(=O)c1c(C(=O)O)c2ccccc2[nH]c1=O,5.1*,-3,-2,-3,1
CCOC(=O)c1cc(C(C)(C)C)nc(SC)c1C#N,6.2*,-6,-4,-5,3
COc1ccc(/C=N/NC(=O)c2cc3cc(OC)c(OC)cc3[nH]2)cc1,5.3*,6,-1,0,7.8*
Nc1[nH]c2cc(C(F)(F)F)ccc2c1C(=O)NC1CCCCC1,.,.,.,2,.
Cc1ccc(/C(CSc2nccn2-c2ncc(C(F)(F)F)cc2Cl)=N\O)cc1,8.6*,-7,1,1,0
SMILES,MsrA inh,NadD inh,bovine MsrA act,rCAG RNA binder,MsrA conf
CNc1oc(/C=C/c2ccccc2)nc1C#N,4.8*,0,-5,-2,4.6*
C=CCn1cccc(C(=O)Nc2ccc(C)c(C)c2)c1=O,2,-7,-5,2,.
O=C(/C=C/c1ccccc1)Nc1cccc(C(=O)NC2CC2)c1,1,-5,-3,2,.
CCc1ccc(OCCCCN(C)Cc2ccccc2)cc1,0,-12,-10,-4,.
COc1ccc(C2(C(=O)Nc3ccc(C)cc3)CCOCC2)cc1,2,0,-3,-7,.
COc1ccc(-c2cc(C(=O)N3CCC3)c3ccccc3n2)cc1OC,5.4*,0,-4,0,3
Cc1ccccc1C(=O)/C=C1\NC(=O)CS1,6.3*,-3,-6,1,6.6*
Cc1ccsc1/C=N/NC(=O)c1nnn(-c2nonc2N)c1CSc1ccccc1,1,-2,-4,1,.
O=C(O)c1cccc(Nc2c3ccccc3nc3ccccc23)c1,1,0,-2,1,.
Cc1ccc(-c2nc3ccc([N+](=O)[O-])cc3[nH]2)cc1,2,-9,-6,4,.
COc1ccc(C2=NS(=O)(=O)N(C)C(C(=O)N3CCC(C(N)=O)CC3)=C2)cc1,6.1*,-2,-4,5,3
CCCN1CCS(=O)(=O)N(Cc2cn(Cc3ccc(Cl)cc3)nn2)C(C(=O)OC)C1 (stereo unspecified),.,.,.,-3,.
CC(=O)Nc1cccc(-c2ccnc3c2CC(C)(C(=O)NCCc2ccccc2)O3)c1 (stereo unspecified),-1,-3,-6,0,.
Cc1cc(C)cc(C(=O)/C=C2\NC(=O)CS2)c1,5.3*,0,-15,6,5.3*
CC1C/C=C/C=C/C=C/C=C/C(O[C@@H]2O[C@H](C)[C@@H](O)[C@H](N)[C@@H]2O)CC2OC(O)(CC(O)CC3OC3/C=C/C(=O)O1)CC(O)C2C(=O)O (stereo partly specified),-1,.,.,14,.
C[C@H]1C(=O)[C@]23C[C@H]1CC[C@H]2[C@]1(C)[C@@H](O)CC[C@@](C)(C(=O)O)[C@H]1C[C@@H]3O,.,.,.,1,.
CCCS(=O)(=O)c1c(S(=O)(=O)CCC)c2c(N)cccn2c1C(=O)OC,5.2*,3,-13,24,1
COc1ccccc1CN1C[C@@H]2C[C@@H](C3=Cc4cc(Cl)ccc4OC3)N3CCC[C@@]23C1=O,1,7,-3,0,.
O=C(/C=C\c1cccs1)N1CCN(Cc2ccc3c(c2)OCO3)CC1,3,1,-2,-5,.
CCOc1ccccc1-n1c(=S)sc2c(=O)n(-c3ccc(F)cc3)c(SCC(=O)O)nc21,5.6*,0,-3,25,2
C(=N\n1cnnc1)/c1nc2ccccc2[nH]1,4.9*,-2,-3,2,2
CC(OC(=O)C1=COCCO1)C(=O)NC1CCCC(C)C1C (stereo unspecified),0,-8,-3,-1,.
N#CCC(=O)N1CC2(CC(c3cccc(NC(=O)COc4ccc(Cl)cc4)c3)=NO2)C[C@@H]1C(N)=O (stereo partly specified),1,8,0,13,.
C/C(=N\Nc1ccc(Cl)c(C(=O)O)c1)c1cc2ccccc2o1,5.4*,-6,-5,22,5.8*
CN(C)c1ccc(/C=N/NC(N)=S)cc1[N+](=O)[O-],10*,-1,-5,-1,7.1*
SMILES,MsrA inh,NadD inh,bovine MsrA act,rCAG RNA binder,MsrA conf
Cc1ccc(S(=O)(=O)Nc2ccc3c(c2)C(=O)N([C@@H](C)CO)C[C@@H](C)[C@@H](CN(C)C(=O)NC(C)C)OCCCC[C@H](C)O3)cc1,0,4,0,1,.
N#C/C(=C\Nc1ccccc1O)c1nc2ccccc2o1,9.7*,-9,-12,24,7.7*
CCCC1(CCC)NC(=O)N(CC(=O)Nc2ccc(Cl)c(S(=O)(=O)N3CCOCC3)c2)C1=O,2,0,-3,5,.
Cc1cc(C)c2c3c(sc2n1)C(c1cccc(F)c1)C(C#N)=C(N)O3 (stereo unspecified),10*,5,-3,12,4
COCCn1c(C)cc(C(=O)COc2nc3ccccc3nc2C)c1C,4.8*,-2,-12,-1,2
Cc1ccc(-c2csc3nc(C)n(N)c(=O)c23)o1,0,-1,-6,0,.
